# ± gives the standard deviation of the averaged measurements. Whole data set: some 33,000 sequences, median “E-score (dimensionless, -0.5 to 0.5)” near -0.046, cut for the highest 2% near 0.36. For the sample, the highest values were picked, then their nearest neighbours and some sequences at random.
# System: T1, SpTbr T-box DNA-binding domain (GST fusion)
# T1 sequence: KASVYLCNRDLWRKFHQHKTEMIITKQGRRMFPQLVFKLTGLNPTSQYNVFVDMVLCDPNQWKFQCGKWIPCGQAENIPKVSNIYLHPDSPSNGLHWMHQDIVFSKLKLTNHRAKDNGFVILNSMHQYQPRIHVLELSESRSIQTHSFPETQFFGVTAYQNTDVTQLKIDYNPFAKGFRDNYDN
# Assay: PBM E-score of 8-mer (E-score (dimensionless, -0.5 to 0.5)); Tbr is Tbrain of the sea star Patiria miniata (Pm) or the sea urchin Strongylocentrotus purpuratus (Sp); higher = stronger binding preference
# Conditions: the construct has about 5 more residues each side
# How it was run: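 GST-fused Tbr T-box DNA-binding domains (the whole T-box plus about five flanking residues) were expressed in BL21 E. coli at 20 °C and purified by glutathione affinity chromatography. Universal Agilent oligonucleotide arrays were made double-stranded by primer extension, incubated with 200 nM protein in PBS (pH 7.5), then scanned and quantified. Every ungapped 8-mer was scored from probe intensities. The Universal PBM Analysis Suite gave each word an enrichment E-score, averaged over duplicate arrays.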
row,Sequence,PBM E-score of 8-mer
1,ATCTGTAG,-0.206 ± 0.018
2,TAAAGCTA,-0.171 ± 0.036
3,ACACCTTC,0.4746 ± 0.0017
4,AACACCAT,0.377 ± 0.021
5,ATGTGTTG,0.381 ± 0.014
6,CTGTGTCA,0.247 ± 0.015
7,ATTGCACA,0.121 ± 0.053
8,GACCGTCA,0.0838 ± 0.01
9,AAAGGTGT,0.469 ± 0.0063
10,CAGGTGCG,0.454 ± 0.01
11,CGCTCACC,0.0959 ± 0.018
12,CAACACTA,0.264 ± 0.025
13,CAGTGAGA,0.157 ± 0.062
14,ATAGCCGG,-0.203 ± 0.015
15,ACTCTTTC,0.0551 ± 0.015
16,ATGTGCTG,0.161 ± 0.0054
17,CTGTTAAA,0.231 ± 0.041
18,GGCACCTA,0.382 ± 0.015
19,CTGTACCA,-0.0774 ± 0.055
20,CGTTTCCA,0.0866 ± 0.0024
21,ACACACAA,0.148 ± 0.02
22,CCTCACAA,0.233 ± 0.0063
23,ACGGTGAT,0.115 ± 0.028
24,AGTGTCGA,0.405 ± 0.0049
25,AGCCAACT,-0.173 ± 0.045

row,Sequence,PBM E-score of 8-mer
1,CGACACCA,0.387 ± 0.014
2,ATTCGCAC,0.4705 ± 0.0024
3,GAGTGCGA,0.411 ± 0.021
4,CGACCATC,0.0183 ± 0.023
5,AACAGCTA,0.232 ± 0.018
6,ATGTTAAC,0.182 ± 0.097
7,GGTGCAAA,0.3907 ± 0.0034
8,CCGCGAAA,0.32 ± 0.025
9,GGAGCCCC,-0.206 ± 0.022
10,ATATAGTC,-0.0444 ± 0.027
11,GAGCGCTA,0.205 ± 0.021
12,GTTGACAA,0.389 ± 0.016
13,ACACATTA,0.291 ± 0.031
14,GATGCGAA,0.202 ± 0.066
15,GCGAGAGA,0.203 ± 0.061
16,GCGCGCGA,0.316 ± 0.041
17,AACAATTA,0.0621 ± 0.089
18,ATCTCACG,0.29 ± 0.012
19,GTGCTAAA,0.384 ± 0.026
20,TAGTGTCA,0.395 ± 0.032
21,ACCTTAGA,0.0853 ± 0.026
22,GGTTCAAA,-0.343 ± 0.0085
23,GCAGGTAA,-0.0374 ± 0.063
24,ATCGAGGC,-0.0694 ± 0.048
25,CGCGCCTA,0.356 ± 0.037

row,Sequence,PBM E-score of 8-mer
1,ATAGTGTG,0.388 ± 0.026
2,ATCACAGA,0.102 ± 0.074
3,TTGTTAAA,0.184 ± 0.12
4,ACTTGATA,0.108 ± 0.039
5,AGCTAACT,-0.27 ± 0.067
6,ACTTAGAG,-0.0957 ± 0.015
7,CGGAGCCA,-0.164 ± 0.067
8,ACACCATA,0.231 ± 0.071
9,TCGCCAGA,0.0255 ± 0.017
10,AGGCGACC,0.012 ± 0.083
11,AAGGTGCT,0.4354 ± 0.0022
12,GTCTATAA,-0.0104 ± 0.0026
13,ATGTGCGC,0.211 ± 0.054
14,GATTTTCC,-0.00302 ± 0.027
15,CGGTGGAA,-0.0405 ± 0.033
16,AAGTGTGC,0.3891 ± 0.00091
17,GTGTTATA,0.4 ± 0.034
18,AAGTTAAA,0.0719 ± 0.053
19,GATGTGAC,0.273 ± 0.019
20,CTGTGATA,0.23 ± 0.055
21,ACGCGTGA,0.407 ± 0.0058
22,GGTGACAA,0.459 ± 0.011
23,TCGCGAAA,0.403 ± 0.026
24,GCGTGCCA,0.128 ± 0.01
25,AGGTAAAA,-0.0157 ± 0.037

row,Sequence,PBM E-score of 8-mer
1,AGGCCATA,-0.0266 ± 0.0079
2,AGGTGGTC,-0.117 ± 0.11
3,GGTGTTTA,0.386 ± 0.015
4,GAACCTTA,-0.0824 ± 0.12
5,AGTTTGAC,0.143 ± 0.018
6,ATTAGCAC,0.368 ± 0.038
7,CACCTCAA,0.375 ± 0.024
8,ACAGCTCC,0.157 ± 0.0081
9,ATGACAAC,0.222 ± 0.017
10,AACTAATG,-0.0496 ± 0.012
11,CGTGTTAG,0.332 ± 0.015
12,CGTGAACC,0.353 ± 0.018
13,ACCAATGA,-0.0571 ± 0.11
14,CGTCACAA,0.244 ± 0.0062
15,GCTAACCC,0.04 ± 0.097
16,AAGTGCTC,0.118 ± 0.051
17,TTGCGAAA,0.33 ± 0.038
18,GGAGTCAA,-0.0304 ± 0.04
19,CGTGTCAC,0.362 ± 0.034
20,ACCCGAAC,-0.0199 ± 0.021
21,GGTAGCTA,-0.314 ± 0.032
22,AATGAGGA,-0.334 ± 0.058
23,ATGTGTGC,0.299 ± 0.0091
24,AAGTGTAA,0.399 ± 0.018
25,GTCCACAC,0.385 ± 0.0075

row,Sequence,PBM E-score of 8-mer
1,CACCACAC,0.3556 ± 0.0015
2,AGGCGCGA,0.471 ± 0.0037
3,CACACACA,0.3384 ± 0.00066
4,AGCAGGTA,-0.132 ± 0.031
5,ATCTCAAC,0.00654 ± 0.026
6,AACCTGGC,0.0794 ± 0.017
7,AGTGACAC,0.435 ± 0.0092
8,CGCAGCAC,0.0169 ± 0.017
9,CCTATCGA,0.042 ± 0.12
10,CAAGCACC,0.0313 ± 0.011
11,ATACCTGC,-0.0105 ± 0.0085
12,GGATGACC,0.103 ± 0.0083
13,GTTCAACA,-0.118 ± 0.054
14,CGTTAGCA,0.37 ± 0.0046
15,ACCTATTC,0.0131 ± 0.033
16,GCCGGTCC,-0.235 ± 0.075
17,ATTGGTCC,-0.197 ± 0.039
18,ATAGGCTG,0.0188 ± 0.056
19,CGTTAACC,0.113 ± 0.07
20,GGTCTACA,-0.0571 ± 0.025
21,CTGTGGAA,0.061 ± 0.12
22,CTTGACAA,0.323 ± 0.011
23,AATGTGAT,0.253 ± 0.0037
24,CACTCAGG,-0.0871 ± 0.041
25,AGTGAGAT,0.287 ± 0.033

row,Sequence,PBM E-score of 8-mer
1,CACCACCA,0.145 ± 0.0054
2,AGAGTGAT,0.231 ± 0.039
3,GCCTGTGA,0.187 ± 0.0033
4,GGTGAACA,-0.0711 ± 0.04
5,GTGATCAC,0.366 ± 0.022
6,ATTCACCG,0.0187 ± 0.041
7,AGGCGTGA,0.4754 ± 0.0047
8,AAAAGGTT,-0.0952 ± 0.076
9,CTCCACAG,-0.0194 ± 0.034
10,ACTGCTCG,0.0799 ± 0.013
11,AGCGGGCA,-0.0395 ± 0.016
12,CTAAGGAA,-0.158 ± 0.034
13,ACCACCAT,0.108 ± 0.082
14,AGCGCACG,0.137 ± 0.04
15,AGTTCGCA,0.3728 ± 0.00053
16,GTGTGGAA,0.3848 ± 0.0012
17,CTGTGGTC,-0.0438 ± 0.0053
18,AGATATTC,-0.243 ± 0.033
19,TCACTTCA,0.151 ± 0.018
20,GCTCGCAA,0.224 ± 0.021
21,CAACACGA,0.185 ± 0.0087
22,AACAACAT,0.187 ± 0.02
23,CGTGTCTA,0.135 ± 0.05
24,GACACCGA,0.293 ± 0.0048
25,CAAGGATA,-0.175 ± 0.043

row,Sequence,PBM E-score of 8-mer
1,AACTATAT,-0.0107 ± 0.13
2,AGACAACG,-0.0213 ± 0.033
3,CAGAGGAG,-0.063 ± 0.011
4,GGCGAACC,-0.141 ± 0.05
5,ATAACTCC,-0.147 ± 0.029
6,CCACTATC,0.129 ± 0.028
7,ACGTGTCA,0.458 ± 0.0068
8,CCACACAA,0.0877 ± 0.025
9,ACACTCAC,0.366 ± 0.004
10,CTCGCGAC,0.311 ± 0.025
11,CCGCAAAG,-0.233 ± 0.015
12,GGCTCTCA,0.0783 ± 0.047
13,CGGCCCTC,-0.119 ± 0.093
14,CAGGTCAA,-0.18 ± 0.073
15,CCGCAGAC,-0.143 ± 0.042
16,ACTCTTAG,-0.106 ± 0.0089
17,TGTGTGAA,0.4829 ± 0.004
18,ACGTGTGC,0.253 ± 0.017
19,GGGCGTCA,0.376 ± 0.017
20,ATCGCGCG,0.337 ± 0.004
21,CGCTTCAC,0.235 ± 0.042
22,CCCGCTTC,0.139 ± 0.082

# Source: the supplement of paper PMC4166925
